In PubChem BioAssay AID1159580 (chemical genetic matrix, 2015):
Values joined by “and” are separate entries in the source; they are usually repeats but may differ in a detail not shown here. Equal values may be shown once. Out of some 5,500 compounds screened, about 2,000 (36%) were called active. Roughly 18% stayed inconclusive and do not appear here. No stated cut-off is given here; in the data, active means normalized growth mostly below about 0.91 (no sharp cut-off); inconclusive means no clear call, values can overlap the other calls; inactive means mostly above about 0.92. The list shows a part of the results.

Test: chemical genetic growth profiling, strain panel (AID 1159580);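 further: tested at 20 µM; growth read once vehicle control cultures reached saturation at 30 °C; 1 = growth at the plate median or of vehicle wells; lower values mean less growth of the strain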
Conditions: S. cerevisiae deletion strains, growth OD

Measured: normalized growth

Clc1ccc(C(c2ccccc2Cl)C(Cl)Cl)cc1 (centres undefined)
active: locus YCL061C, strain MRC1, active compounds read low 0.907 | locus YER002W, strain NOP16, active compounds read low 1.12 [resistant] | locus YJL129C, strain trk1, active compounds read low 0.828 | locus YJL166W, strain qcr8, active compounds read low 0.825
inactive: locus YAL013W, strain DEP1, active compounds read low 0.997 | locus YAL021C, strain ccr4, active compounds read low 1.07 | locus YAL026C, strain drs2, active compounds read low 0.943 | locus YAL030W, strain snc1, active compounds read low 0.94 | locus YAL040C, strain CLN3, active compounds read low 1 | locus YBL061C, strain skt5, active compounds read low 0.948 | locus YBR009C, strain hhf1, active compounds read low 0.928 | locus YBR021W, strain FUR4, active compounds read low 0.949 | locus YBR023C, strain chs3, active compounds read low 0.973 | locus YBR171W, strain sec66, active compounds read low 0.941 | locus YBR229C, strain ROT2, active compounds read low 0.998 | locus YBR231C, strain swc5, active compounds read low 0.964 | locus YBR279W, strain paf1, active compounds read low 0.987 | locus YCL011C, strain gbp2, active compounds read low 0.918 | locus YCL016C, strain dcc1, active compounds read low 0.97 | locus YCL029C, strain bik1, active compounds read low 0.986 | locus YCL061C, strain MRC1 (second series), active compounds read low 1.01 | locus YCL069W, strain vba3, active compounds read low 0.982 | locus YCR088W, strain abp1, active compounds read low 0.988 | locus YDL005C, strain med2, active compounds read low 0.967 | locus YDL035C, strain GPR1, active compounds read low 1 | locus YDL040C, strain nat1, active compounds read low 0.989 | locus YDL074C, strain BRE1, active compounds read low 0.956 | locus YDL101C, strain DUN1, active compounds read low 1 | locus YDL134C, strain PPH21, active compounds read low 0.993 | locus YDL185W, strain tfp1, active compounds read low 0.984 | locus YDL192W, strain arf1, active compounds read low 0.989 | locus YDR001C, strain nth1, active compounds read low 0.981 | locus YDR069C, strain doa4, active compounds read low 0.915 | locus YDR101C, strain arx1, active compounds read low 0.987 | locus YDR137W, strain rgp1, active compounds read low 0.932 | locus YDR150W, strain NUM1, active compounds read low 1.02 | locus YDR159W, strain sac3, active compounds read low 1 | locus YDR162C, strain NBP2, active compounds read low 1.02 | locus YDR195W, strain ref2 1.06 | locus YDR297W, strain sur2, active compounds read low 0.956 | locus YDR318W, strain mcm21, active compounds read low 0.985 | locus YDR334W, strain swr1, active compounds read low 0.962 | locus YDR335W, strain msn5, active compounds read low 0.967 | locus YDR363W, strain ESC2, active compounds read low 1.01 | locus YDR388W, active compounds read low 0.991 | locus YDR392W, strain spt3, active compounds read low 0.869 | locus YDR502C, strain sam2, active compounds read low 0.984 | locus YEL003W, strain gim4, active compounds read low 0.969 | locus YEL037C, strain rad23, active compounds read low 0.983 | locus YEL061C, strain CIN8 (second series), active compounds read low 0.984 | locus YEL061C, strain CIN8, active compounds read low 1 | locus YER015W, strain faa2, active compounds read low 0.978 | locus YER016W, strain bim1, active compounds read low 1.02 | locus YER110C, active compounds read low 0.986 | locus YER111C, strain swi4, active compounds read low 0.986 | locus YER155C, strain BEM2 (second series), active compounds read low 0.96 | locus YER155C, strain BEM2, active compounds read low 0.994 | locus YER167W, strain BCK2, active compounds read low 1 | locus YFR010W, strain ubp6, active compounds read low 0.942 | locus YGL078C, strain dbp3, active compounds read low 0.99 | locus YGL086W, strain mad1, active compounds read low 0.981 | locus YGL167C, strain pmr1, active compounds read low 0.972 | locus YGL173C, strain kem1, active compounds read low 0.936 | locus YGL227W, strain vid30, active compounds read low 0.987 | locus YGL240W, strain doc1, active compounds read low 0.925 | locus YGL248W, strain PDE1, active compounds read low 0.993 | locus YGL253W, strain hxk2, active compounds read low 0.977 | locus YGR078C, strain PAC10, active compounds read low 0.987 and 0.999 | locus YGR135W, strain pre9, active compounds read low 0.968 | locus YGR229C, strain SMI1, active compounds read low 0.978 and 1.01 | locus YGR252W, strain gcn5, active compounds read low 0.874 | locus YHR013C, strain ard1, active compounds read low 1.11 | locus YHR027C, strain rpn1, active compounds read low 0.982 | locus YHR030C, strain SLT2, active compounds read low 0.985 and 0.893 | locus YHR079C, strain IRE1 (second series), active compounds read low 0.983 | locus YHR079C, strain IRE1, active compounds read low 0.947 | locus YHR094C, strain hxt1, active compounds read low 0.992 | locus YHR129C, strain ARP1, active compounds read low 1 | locus YHR142W, strain chs7, active compounds read low 0.919 | locus YHR200W, strain rpn10, active compounds read low 0.98 | locus YIL066C, strain RNR3, active compounds read low 0.963 | locus YIL073C, strain SPO22, active compounds read low 0.952 | locus YIL125W, strain kgd1, active compounds read low 0.998 | locus YIR030C, strain dcg1, active compounds read low 0.99 | locus YJL092W, strain hpr5, active compounds read low 0.961 | locus YJL095W, strain BCK1 (second series), active compounds read low 0.973 | locus YJL095W, strain BCK1, active compounds read low 1 and 0.933 | locus YJL115W, strain asf1, active compounds read low 0.976 | locus YJL134W, strain LCB3, active compounds read low 1 | locus YJL154C, strain vps35, active compounds read low 0.978 | locus YJL164C, strain tpk1, active compounds read low 0.95 | locus YJL168C, strain set2, active compounds read low 0.988 | locus YJL187C, strain SWE1 (second series), active compounds read low 0.997 | locus YJR043C, strain POL32, active compounds read low 1
